Like-named read-outs stand apart in the source and are kept apart here.
Key:
[1] = tested on: RIPK2; conditions: concentration: 1 μM, replicates: in singlicate; n = 1
[2] = tested on: RIPK4; conditions: concentration: 1 μM, replicates: in singlicate; n = 1
[3] = tested on: RIPK5; conditions: concentration: 1 μM, replicates: in singlicate; n = 1
[4] = tested on: ROCK1; conditions: n = 1
[5] = tested on: ROCK2; conditions: concentration: 1 μM, replicates: in singlicate; n = 1
[6] = tested on: ROS1; conditions: concentration: 1 μM, replicates: in singlicate; n = 1
[7] = tested on: RPS6KA4(Kin.Dom.1-N-terminal); conditions: concentration: 1 μM, replicates: in singlicate; n = 1
[8] = tested on: RPS6KA4(Kin.Dom.2-C-terminal); conditions: concentration: 1 μM, replicates: in singlicate; n = 1
[9] = tested on: RPS6KA5(Kin.Dom.1-N-terminal); conditions: concentration: 1 μM, replicates: in singlicate; n = 1
[10] = tested on: RPS6KA5(Kin.Dom.2-C-terminal); conditions: concentration: 1 μM, replicates: in singlicate; n = 1
[11] = tested on: T1, RSK1(Kin.Dom.1-N-terminal); conditions: concentration: 1 μM, replicates: in singlicate; n = 1
T1 construct: gene RPS6KA1

[12] = tested on: T2, RSK1(Kin.Dom.2-C-terminal); conditions: concentration: 1 μM, replicates: in singlicate; n = 1
T2 construct: gene RPS6KA1

[13] = tested on: T3, RSK2(Kin.Dom.1-N-terminal); conditions: concentration: 1 μM, replicates: in singlicate; n = 1
T3 construct: gene RPS6KA3

[14] = tested on: T4, RSK2(Kin.Dom.2-C-terminal); conditions: concentration: 1 μM, replicates: in singlicate; n = 1
T4 construct: gene RPS6KA3

[15] = tested on: T5, RSK3(Kin.Dom.1-N-terminal); conditions: concentration: 1 μM, replicates: in singlicate; n = 1
T5 construct: gene RPS6KA2

[16] = tested on: T6, RSK3(Kin.Dom.2-C-terminal); conditions: concentration: 1 μM, replicates: in singlicate; n = 1
T6 construct: gene RPS6KA2

[17] = tested on: T7, RSK4(Kin.Dom.1-N-terminal); conditions: concentration: 1 μM, replicates: in singlicate; n = 1
T7 construct: gene RPS6KA6

[18] = tested on: T8, RSK4(Kin.Dom.2-C-terminal); conditions: concentration: 1 μM, replicates: in singlicate; n = 1
T8 construct: gene RPS6KA6

[19] = tested on: S6K1; conditions: concentration: 1 μM, replicates: in singlicate; n = 1
[20] = tested on: SBK1; conditions: concentration: 1 μM, replicates: in singlicate; n = 1
[21] = concentration: 1 μM, replicates: in singlicate
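Also: KINOMEscan kinase panel screen.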

In the case of Nc1ncnc2c1ncn2-c1ccc(Cl)cc1 [AH2635], the “%Inh” value [1] is reported as 2%, the “%Inh” value [2] is reported as 2% and the “%Inh” value [3] is reported as 0%. The “%Inh” value [4, 21] was 30%, the “%Inh” value [5] was 0% and the “%Inh” value [6] was 23%. For the same compound, the “%Inh” value [7] was 20%, the “%Inh” value [8] was 0% and the “%Inh” value [9] was 0%. The “%Inh” value [10] was 8%, the “%Inh” value [11] was 9% and the “%Inh” value [12] was 4%. For the same compound, the “%Inh” value [13] was 0%, the “%Inh” value [14] was 0% and the “%Inh” value [15] was 0%. The “%Inh” value [16] was 0%, the “%Inh” value [17] was 0% and the “%Inh” value [18] was 46%. The “%Inh” value [19] was 0% and the “%Inh” value [20] was 0%.

For FC(F)(F)c1ccc(-c2ncn(CCCN3CCOCC3)c2-c2ccncc2)cc1 [SB-217780], the “%Inh” value [1] was 0%, the “%Inh” value [2] was 61% and the “%Inh” value [3] was 0%. The “%Inh” value [4, 21] was 27%, the “%Inh” value [5] was 0% and the “%Inh” value [6] was 0%. For the same compound, the “%Inh” value [7] was 1%, the “%Inh” value [8] was 11% and the “%Inh” value [9] was 0%. For the same compound, the “%Inh” value [10] was 0%, the “%Inh” value [11] was 11% and the “%Inh” value [12] was 6%. For the same compound, the “%Inh” value [13] was 0%, the “%Inh” value [14] was 28% and the “%Inh” value [15] was 32%. For the same compound, the “%Inh” value [16] was 19%, the “%Inh” value [17] was 1% and the “%Inh” value [18] was 44%. The “%Inh” value [19] was 0% and the “%Inh” value [20] was 13%.

With Nc1nc(-c2ccccc2F)c(-c2ccnc3ccccc23)s1 [GW560459] the “%Inh” value [1] was 98%, the “%Inh” value [2] was 0% and the “%Inh” value [3] was 0%. For the same compound, the “%Inh” value [4, 21] was 14%, the “%Inh” value [5] was 24% and the “%Inh” value [6] was 4%. For the same compound, the “%Inh” value [7] was 3%, the “%Inh” value [8] was 0% and the “%Inh” value [9] was 10%. The “%Inh” value [10] was 1%, the “%Inh” value [11] was 0% and the “%Inh” value [12] was 35%. The “%Inh” value [13] was 6%, the “%Inh” value [14] was 95.6% and the “%Inh” value [15] was 0%. For the same compound, the “%Inh” value [16] was 1%, the “%Inh” value [17] was 0% and the “%Inh” value [18] was 89%. For the same compound, the “%Inh” value [19] was 0% and the “%Inh” value [20] was 6%.

For COc1cc(Nc2ccnc3ccc(C(F)(F)F)cc23)cc(OC)c1OC [GW577382], the “%Inh” value [1] was 64%, the “%Inh” value [2] was 1% and the “%Inh” value [3] was 0%. The “%Inh” value [4, 21] was 0%, the “%Inh” value [5] was 15% and the “%Inh” value [6] was 9%. For the same compound, the “%Inh” value [7] was 10%, the “%Inh” value [8] was 0% and the “%Inh” value [9] was 6%. For the same compound, the “%Inh” value [10] was 13%, the “%Inh” value [11] was 18% and the “%Inh” value [12] was 0%. For the same compound, the “%Inh” value [13] was 98.3%, the “%Inh” value [14] was 32% and the “%Inh” value [15] was 4%. For the same compound, the “%Inh” value [16] was 20%, the “%Inh” value [17] was 0% and the “%Inh” value [18] was 21%. The “%Inh” value [19] was 1% and the “%Inh” value [20] was 5%.

For Cc1cc(Nc2nc(-c3cccc(C)n3)nc3ccccc23)ccn1 [GW872411], the “%Inh” value [1] was 14%, the “%Inh” value [2] was 0% and the “%Inh” value [3] was 0%. For the same compound, the “%Inh” value [4, 21] was 27%, the “%Inh” value [5] was 0% and the “%Inh” value [6] was 0%. For the same compound, the “%Inh” value [7] was 2%, the “%Inh” value [8] was 0% and the “%Inh” value [9] was 0%. For the same compound, the “%Inh” value [10] was 16%, the “%Inh” value [11] was 23% and the “%Inh” value [12] was 0%. The “%Inh” value [13] was 24%, the “%Inh” value [14] was 0% and the “%Inh” value [15] was 0%. For the same compound, the “%Inh” value [16] was 7%, the “%Inh” value [17] was 0% and the “%Inh” value [18] was 0%. For the same compound, the “%Inh” value [19] was 7% and the “%Inh” value [20] was 0%.

With CN(C)c1cc(-c2ccc3c(N)n[nH]c3c2)nc(N)n1 [GSK2219329] the “%Inh” value [1] was 0%, the “%Inh” value [2] was 15% and the “%Inh” value [3] was 0%. The “%Inh” value [4, 21] was 0%, the “%Inh” value [5] was 0% and the “%Inh” value [6] was 10%. The “%Inh” value [7] was 8%, the “%Inh” value [8] was 0% and the “%Inh” value [9] was 18%. For the same compound, the “%Inh” value [10] was 0%, the “%Inh” value [11] was 11% and the “%Inh” value [12] was 0%. The “%Inh” value [13] was 0%, the “%Inh” value [14] was 0% and the “%Inh” value [15] was 0%. For the same compound, the “%Inh” value [16] was 4%, the “%Inh” value [17] was 0% and the “%Inh” value [18] was 14%. The “%Inh” value [19] was 2% and the “%Inh” value [20] was 7%.

With Cl.c1ccc(Cn2cnc3cc(Nc4ncnc5ccccc45)ccc32)cc1 [GW272142] the “%Inh” value [1] was 0%, the “%Inh” value [2] was 12% and the “%Inh” value [3] was 5%. The “%Inh” value [4, 21] was 4%, the “%Inh” value [5] was 2% and the “%Inh” value [6] was 6%. For the same compound, the “%Inh” value [7] was 6%, the “%Inh” value [8] was 0% and the “%Inh” value [9] was 0%. For the same compound, the “%Inh” value [10] was 7%, the “%Inh” value [11] was 0% and the “%Inh” value [12] was 0%. For the same compound, the “%Inh” value [13] was 0%, the “%Inh” value [14] was 0% and the “%Inh” value [15] was 0%. For the same compound, the “%Inh” value [16] was 6%, the “%Inh” value [17] was 0% and the “%Inh” value [18] was 5%. The “%Inh” value [19] was 0% and the “%Inh” value [20] was 1%.

For CN1C(=O)C(Nc2cc(Cl)c(O)c(Cl)c2)=C(c2ccc(Cl)cc2)C1=O [SB-404321], the “%Inh” value [1] was 0%, the “%Inh” value [2] was 32% and the “%Inh” value [3] was 0%. The “%Inh” value [4, 21] was 6%, the “%Inh” value [5] was 0% and the “%Inh” value [6] was 0%. The “%Inh” value [7] was 0%, the “%Inh” value [8] was 0% and the “%Inh” value [9] was 0%. The “%Inh” value [10] was 0%, the “%Inh” value [11] was 0% and the “%Inh” value [12] was 0%. For the same compound, the “%Inh” value [13] was 5%, the “%Inh” value [14] was 0% and the “%Inh” value [15] was 0%. The “%Inh” value [16] was 9%, the “%Inh” value [17] was 0% and the “%Inh” value [18] was 0%. For the same compound, the “%Inh” value [19] was 17% and the “%Inh” value [20] was 0%.

O=C(Nc1n[nH]c2cc(-c3ccccc3F)ccc12)C1CC1 [SB-733371] was tested, and the “%Inh” value [1] was 11%, the “%Inh” value [2] was 13% and the “%Inh” value [3] was 0%. The “%Inh” value [4, 21] was 0%, the “%Inh” value [5] was 0% and the “%Inh” value [6] was 4%. For the same compound, the “%Inh” value [7] was 0%, the “%Inh” value [8] was 0% and the “%Inh” value [9] was 0%. For the same compound, the “%Inh” value [10] was 0%, the “%Inh” value [11] was 32% and the “%Inh” value [12] was 0%. The “%Inh” value [13] was 34%, the “%Inh” value [14] was 0% and the “%Inh” value [15] was 0%. For the same compound, the “%Inh” value [16] was 0%, the “%Inh” value [17] was 0% and the “%Inh” value [18] was 0%. For the same compound, the “%Inh” value [19] was 0% and the “%Inh” value [20] was 17%.

With CCn1c(-c2nonc2N)nc2ccccc21 [SB-693162/GW549034] the “%Inh” value [1] was 0%, the “%Inh” value [2] was 6% and the “%Inh” value [3] was 53%. The “%Inh” value ([4]; 1 µM) was 78%, the “%Inh” value [5] was 76% and the “%Inh” value [6] was 0%. For the same compound, the “%Inh” value [7] was 0%, the “%Inh” value [8] was 40% and the “%Inh” value [9] was 0%. The “%Inh” value [10] was 0%, the “%Inh” value [11] was 6% and the “%Inh” value [12] was 4%. The “%Inh” value [13] was 41%, the “%Inh” value [14] was 3% and the “%Inh” value [15] was 4%. For the same compound, the “%Inh” value [16] was 19%, the “%Inh” value [17] was 48% and the “%Inh” value [18] was 15%. For the same compound, the “%Inh” value [19] was 43% and the “%Inh” value [20] was 22%.

For O=C(Nc1ccc2c(c1)OCO2)NC1CCN(c2ccnc(NCc3ccc(F)cc3)n2)CC1 [GSK1379859], the “%Inh” value [1] was 10%, the “%Inh” value [2] was 0% and the “%Inh” value [3] was 10%. The “%Inh” value [4, 21] was 74%, the “%Inh” value [5] was 47% and the “%Inh” value [6] was 0%. For the same compound, the “%Inh” value [7] was 13%, the “%Inh” value [8] was 0% and the “%Inh” value [9] was 9%. For the same compound, the “%Inh” value [10] was 0%, the “%Inh” value [11] was 1% and the “%Inh” value [12] was 0%. For the same compound, the “%Inh” value [13] was 3%, the “%Inh” value [14] was 99.5% and the “%Inh” value [15] was 0%. For the same compound, the “%Inh” value [16] was 0%, the “%Inh” value [17] was 0% and the “%Inh” value [18] was 0%. For the same compound, the “%Inh” value [19] was 8% and the “%Inh” value [20] was 11%.

From paper PMC5540273 (PLoS ONE, 2017)
